Experiment [1] is described as follows: polyglutamine-triggered caspase-3 activation inhibitors, cell-based (AID 1583). The conditions noted are these: polyglutamine-induced caspase-3 activation, cell assay; stronger effect = higher value;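 tested at 10 µM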.
Experiment [2] is described as follows: suppressors of polyQ aggregation in yeast, 75Q-TubU reporter (AID 1593). The note with it: Yeast 75Q polyglutamine aggregation reporter.
The nature of experiment [3]: rescue of polyQ-huntingtin neuronal dysfunction in worms, whole organism, C. elegans mechanosensory neurons, N-terminal huntingtin (AID 1599). The note with it: touch response, stronger effect = higher value.
A short description of experiment [4]: inhibitors of mitochondrial cytochrome c release, biochemical, purified mitochondria (AID 1603).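 Note: mouse liver mitochondria challenged with calcium chloride; signal normalized to the plate average as 100%.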 The note with it: stronger effect = lower value.
Experiment [5] in a line: inhibitors of polyQ protein aggregation (AID 1604). The note with it: polyglutamine-induced protein aggregation inhibition assay; stronger effect = higher value; tested at 2.5 µM.
Experiment [6] in a line: enhancers of glutamate uptake in motor neurons, MN-1 cell line (AID 1612).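 Note: tested at 1 µM final; 0% = mean of DMSO vehicle wells on each plate; positive means more glutamate uptake than control and negative means less.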 The note with it: MN-1 motor neuron cells, stronger effect = higher value.
Experiment [7] can be described thus: suppressors of polyglutamine aggregation in yeast, 75Q-TubH (AID 1616). The conditions noted are these: S. cerevisiae 75Q-TubH polyglutamine aggregation suppression; stronger effect = higher value.
Experiment [8] can be described thus: liver-stage malaria parasite growth inhibition, primary screen, cell-based, HepG2, luciferase luminescence, HepG2 viability (AID 624349; in the data active = parasite load remaining mostly below about 12%, no sharp cut-off; inactive = mostly above about 10%;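 note: 100% = mean of DMSO negative control wells on the same plate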). The conditions noted are these: P. berghei liver stage in HepG2, luciferase luminescence, concentration not given here; parasite load remaining: stronger effect = lower value; viability: measured here: HepG2 viability without parasites.

The target of experiment [9] is 6-phosphogluconate dehydrogenase, decarboxylating (Homo sapiens) (UniProt P52209). Kind of experiment: 6PGD enzyme inhibitors, primary screen, biochemical, human, recombinant enzyme, NADPH absorbance (AID 1159550;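 active = at least 20% inhibition of 6-phosphogluconate dehydrogenase activity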). The note with it: recombinant 6PGD, NADPH absorbance 341 nm; at 10 µM; stronger effect = higher value.
Chain of 6-phosphogluconate dehydrogenase, decarboxylating (Homo sapiens) (P52209 whole entry, looked up): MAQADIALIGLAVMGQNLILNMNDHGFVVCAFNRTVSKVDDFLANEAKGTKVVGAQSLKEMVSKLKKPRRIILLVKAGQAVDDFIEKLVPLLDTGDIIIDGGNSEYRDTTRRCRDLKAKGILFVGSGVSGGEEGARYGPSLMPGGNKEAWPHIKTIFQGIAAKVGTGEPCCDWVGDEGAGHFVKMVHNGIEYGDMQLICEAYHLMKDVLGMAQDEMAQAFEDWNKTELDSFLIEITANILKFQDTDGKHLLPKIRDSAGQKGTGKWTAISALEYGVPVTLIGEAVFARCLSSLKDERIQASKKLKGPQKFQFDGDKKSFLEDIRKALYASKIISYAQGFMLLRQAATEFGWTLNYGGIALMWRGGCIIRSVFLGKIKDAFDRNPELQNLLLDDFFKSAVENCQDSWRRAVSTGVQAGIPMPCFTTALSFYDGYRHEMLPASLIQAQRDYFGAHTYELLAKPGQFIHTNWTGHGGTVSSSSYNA
Experiment [10] can be described thus: differential killing of epithelial or mesenchymal cells, primary screen, imaging, PC-3E GFP, TEM4-18 mCherry, co-culture (AID 1345086;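 active = compounds killing one labelled cell type while sparing the other, by normalised counts and ratio limits, not self-fluorescent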;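 for all read-outs here: cells exposed to compound for 72 h before imaging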;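 for red/green cell ratio (normalised): normalised mesenchymal count divided by normalised epithelial count so high means epithelial killing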). The note with it: imaging cell counts, at 1 µM; for red/green cell ratio (normalised): actives lie on both sides, counts scaled to control wells, 1 = unselective.
Experiment [11] in a line: sensitizers of A549 cells to miR-34 induction, primary screen, imaging, A549 dox-inducible miR-34, nuclei and caspase counts (AID 1347080). The conditions noted are these: A549 miR-34 inducible, Hoechst nuclei count, 48 h.
Experiment [12] can be described thus: survival rescue of mitochondrial mutant cells in low glucose, primary screen, MELAS cybrids, Rieske KO mouse fibroblasts, CellTiter-Glo (AID 1508586;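 active = mean z-score across replicates of 1.96 or higher in either the MELAS or the Rieske mutant cell line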;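 note: z relative to plate mean and SD of compound and empty wells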).
Experiment [13] concerns the target NAD(+) hydrolase SARM1 (Homo sapiens) (UniProt Q6SZW1). Kind of experiment: SARM1 TIR NADase inhibitors, cell lysate, NAD-Glo luminescence (AID 1508614;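 active = compound whose remaining NAD level is above about 45 nM, limit read from the data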;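 note: higher remaining NAD means stronger inhibition of SARM1 NADase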). The conditions noted are these: SAM-TIR HEK293T lysate NADase, at 1 µM, stronger effect = higher value.
For experiment [14], the target named is Mitogen-activated protein kinase 7 (Homo sapiens) (UniProt Q13164). Kind of experiment: ERK5 transactivation activators in reporter cells, primary screen, cell-based, HTS (AID 1508626;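 active = luciferase signal above three times the same-plate solvent-only control wells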;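 note: luciferase driven by Gal4-ERK5 fusion binding five Gal4 sites before minimal TATA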). The note with it: HeLa Gal4-ERK5 transactivation, 18 h, at 5 µM, stronger effect = higher value.
Chain of Mitogen-activated protein kinase 7 (Homo sapiens) (Q13164 whole entry, looked up, the tested form may be a part): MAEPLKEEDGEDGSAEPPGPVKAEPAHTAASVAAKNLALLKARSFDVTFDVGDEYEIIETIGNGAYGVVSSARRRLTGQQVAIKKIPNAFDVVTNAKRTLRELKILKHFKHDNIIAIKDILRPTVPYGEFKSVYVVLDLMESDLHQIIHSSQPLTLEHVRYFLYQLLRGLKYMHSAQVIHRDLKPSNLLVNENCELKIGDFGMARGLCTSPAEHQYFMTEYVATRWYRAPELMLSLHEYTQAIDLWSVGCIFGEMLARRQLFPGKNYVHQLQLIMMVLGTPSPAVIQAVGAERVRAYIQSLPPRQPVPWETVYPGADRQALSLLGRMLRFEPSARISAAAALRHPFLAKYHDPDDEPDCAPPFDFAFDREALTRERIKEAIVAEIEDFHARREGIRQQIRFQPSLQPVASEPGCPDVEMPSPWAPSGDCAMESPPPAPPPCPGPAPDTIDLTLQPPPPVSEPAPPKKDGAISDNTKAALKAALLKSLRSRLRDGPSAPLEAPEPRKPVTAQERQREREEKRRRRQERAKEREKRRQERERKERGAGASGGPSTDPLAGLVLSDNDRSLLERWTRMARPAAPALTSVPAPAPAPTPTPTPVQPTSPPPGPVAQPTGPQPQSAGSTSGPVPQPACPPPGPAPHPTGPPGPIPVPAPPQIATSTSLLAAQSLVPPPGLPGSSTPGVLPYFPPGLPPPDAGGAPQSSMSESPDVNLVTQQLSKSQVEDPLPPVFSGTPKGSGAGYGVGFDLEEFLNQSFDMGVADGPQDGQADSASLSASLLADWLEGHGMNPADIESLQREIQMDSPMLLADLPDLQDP
A short description of experiment [15]: viability rescue of complex I mutant cybrids, primary screen, cell-based, galactose medium, ATP luminescence (AID 1645843;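 active = z-score of at least 1.8 in each of two replicates, scored against plate mean and spread of sample wells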;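 note: positive z means more ATP and so rescue of galactose-driven cybrid death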). The conditions noted are these: complex I mutant cybrid cells, 72 h, stronger effect = higher value.
Experiment [16] in a line: hESC survival regulators, cell-based (AID 493140; call rule not given here;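 note: cells exposed to compounds for four days before counting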). The conditions noted are these: human embryonic stem cell survival screen; stronger effect = higher value.
Experiment [17] is described as follows: SU-DIPG-VI glioma cell viability, MIPE4.0 library, CellTiter-Glo luminescence, qHTS (AID 1347066; cut-off not given, nearly all actives have AC50 up to about 30 µM;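 note: cells exposed to compound for 48 hours before readout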). The conditions noted are these: CellTiter-Glo ATP luminescence. In general terms: ATP-based viability assays read luminescence as a measure of living cells.
Setting [18] is: measured here: epithelial PC-3E GFP cell survival.
[19] abbreviates: measured here: mesenchymal TEM4-18 mCherry cell survival.
[20] abbreviates: stronger effect = lower value, cell number ratio, induced over uninduced.
Where [21] appears, read: measured here: relative caspase fold change +Dox/-Dox.
Where [22] appears, read: measured here: total cells with miR-34 induction, stronger effect = lower value.
Where [23] appears, read: measured here: total cells without miR-34 induction.
Where [24] appears, read: MELAS cybrid survival, CellTiter-Glo 48 h, stronger effect = higher value.
Where [25] appears, read: Rieske KO mouse fibroblast survival, CellTiter-Glo 72 h.

Results on five molecules are retold here after PubChem BioAssay.

Several values for one entry are separate records, joined by “and”; a condition that tells them apart may be missing. Equal values may be shown once. Inconclusive results are not listed. For part of these data: Measured potencies and affinities stand elsewhere. More than one record can exist for a structure, and the calls need not agree. Activity calls are given as the source filed them.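 Rule for the calls, unless noted: active = compounds whose cell count with miR-34 switched on is under 0.7 times the count with it off; inactive = the rest.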

Chain of NAD(+) hydrolase SARM1 (Homo sapiens) (Q6SZW1 whole entry, looked up, the tested form may be a part): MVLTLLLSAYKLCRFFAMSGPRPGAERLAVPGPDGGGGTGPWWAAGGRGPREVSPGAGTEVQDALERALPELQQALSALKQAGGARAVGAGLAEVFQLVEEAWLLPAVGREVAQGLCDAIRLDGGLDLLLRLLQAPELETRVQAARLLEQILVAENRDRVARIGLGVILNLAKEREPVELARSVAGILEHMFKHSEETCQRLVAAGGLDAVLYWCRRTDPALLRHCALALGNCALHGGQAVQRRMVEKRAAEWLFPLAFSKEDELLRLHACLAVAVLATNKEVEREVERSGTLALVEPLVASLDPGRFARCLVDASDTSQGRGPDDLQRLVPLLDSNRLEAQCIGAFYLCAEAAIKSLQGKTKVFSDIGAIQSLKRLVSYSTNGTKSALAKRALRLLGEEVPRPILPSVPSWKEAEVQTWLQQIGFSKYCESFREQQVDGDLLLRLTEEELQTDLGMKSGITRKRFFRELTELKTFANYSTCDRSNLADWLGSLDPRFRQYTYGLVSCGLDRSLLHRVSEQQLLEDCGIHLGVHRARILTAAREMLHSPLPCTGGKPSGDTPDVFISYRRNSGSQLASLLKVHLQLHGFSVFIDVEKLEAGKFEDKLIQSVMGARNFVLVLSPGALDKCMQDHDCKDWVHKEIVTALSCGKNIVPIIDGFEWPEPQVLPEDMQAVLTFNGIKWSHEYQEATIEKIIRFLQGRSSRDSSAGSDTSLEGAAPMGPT

`C[N+](C)(C)CCO`: the inhibition – broadly, the change of the read-out against control, counted positive when it falls – was 2.29% in experiment [1] and 2.82% (inactive) in [9]. Moreover, in [2], the score is 1.21. For the same molecule, in experiment [3], the rescue above control was 0.45. Further, the cytochrome c release ratio in [4] stood at 1.11. This molecule also returned an inhibition of aggregation in experiment [5] of 51.5%. In addition, in experiment [6], the glutamate uptake change is 11.9%. Also, the aggregation suppression score in [7] turned out to be 1.39. In experiment [8], the parasite load remaining was 151% (inactive) and 49.7% (inactive). Further, the viability – broadly, a read-out of living cells in per cent, often relative to untreated cells – in experiment [8] is 89.2% and 117%. For the same molecule, the red/green cell ratio (normalised) in [10] is 1.11 (inactive). In addition, the normalised cell number in experiment [10] (setting [18]) worked out at 1.16; in [10] (setting [19]), 1.3. Also, the fold change was 1.01 (inactive) and 0.882 (inactive) and 0.829 (inactive) in [11] (setting [20]); 2.28 and 1.39 and 4.39 in experiment [11] (setting [21]). Also, the cell count in [11] (setting [22]) is 9630 and 8510 and 11000; in [11] (setting [23]) it was 9520 and 9640 and 13300. The figures for the z-score in experiment [12] (setting [24]), in [12] (setting [25]) and in experiment [15] were -0.228 (inactive), -0.171 and 0.51 (inactive), respectively. Moreover, in experiment [13], the remaining NAD is 10 nM (inactive). For the same molecule, the luciferase signal in [14] is 200 AU (inactive).
As for `CC[C@H]1OC(=O)[C@H](C)[C@@H](O[C@H]2C[C@@](C)(OC)[C@@H](O)[C@H](C)O2)[C@H](C)[C@@H](O[C@@H]2O[C@H](C)C[C@H](N(C)C)[C@H]2O)[C@](C)(O)C[C@@H](C)C(=O)[C@H](C)[C@@H](O)[C@]1(C)O`, the inhibition in experiment [1] was -6% and 7.62% and 29.3%; in experiment [9], 2.57% (inactive) and -12% (inactive). Besides, the score in [2] was 1 and 1.46 and 0.46. For the same molecule, in experiment [3], the rescue above control was 2.19 and 2 and 0.57. The cytochrome c release ratio in experiment [4] is 1.13 and 0.65 and 0.96. Besides, the inhibition of aggregation in experiment [5] is 76.2% and 28.2% and 15.7%. For the same molecule, the glutamate uptake change in [6] was -4.4% and 1.02% and 35.1%. Besides, the aggregation suppression score in experiment [7] is 0.915 and 1.27 and 0.716. In addition, the parasite load remaining in experiment [8] is 44.8% (inactive) and 99.9% (inactive) and 62.2% (inactive). In addition, the viability in [8] is 44.6% and 74.8% and 115%. Moreover, the red/green cell ratio (normalised) in experiment [10] is 1.08 (inactive) and 0.76 (inactive). In addition, the normalised cell number is 0.96 and 0.98 in experiment [10] (setting [18]); 1.03 and 0.74 in [10] (setting [19]). Further, the fold change in experiment [11] (setting [20]) is 0.923 (inactive) and 0.889 (inactive) and 0.914 (inactive); in [11] (setting [21]) it was 0.947 and 1.27 and 1.04. Moreover, the cell count in experiment [11] (setting [22]) is 7930 and 8750 and 10800; in [11] (setting [23]), 8590 and 9850 and 11800. The z-score in [12] (setting [24]) was -0.415 (inactive); in [12] (setting [25]), -0.471. Besides, the remaining NAD in experiment [13] is 85 nM (active) and 10 nM (inactive). In addition, in [14], the luciferase signal is 60 AU (inactive).
Take `COc1ccc2cc1Oc1ccc(cc1)C[C@H]1c3cc(c(OC)cc3CCN1C)Oc1c(OC)c(OC)cc3c1[C@H](C2)N(C)CC3`: the survival in [16] is 1.58 (inactive). In [8], the parasite load remaining was 84.6% (inactive). In addition, in experiment [8], the viability was 98.6%. Besides, the inhibition in experiment [9] is 19.5% (inactive). Also, the red/green cell ratio (normalised) in [10] is 0.86 (inactive). For the same molecule, the normalised cell number in [10] (setting [18]) was found to be 1.08; in experiment [10] (setting [19]), 0.93. Moreover, the fold change in [11] (setting [20]) is 0.882 (inactive) and 1.13 (inactive); in experiment [11] (setting [21]), 1.24 and 1.19. Also, the cell count in experiment [11] (setting [22]) was 7200 and 3450; in [11] (setting [23]) it was 8160 and 3060. Also, the luciferase signal in experiment [14] is 68 AU (inactive).
As to `O=C(/C=C/c1ccc(O)c(O)c1)OCCc1ccccc1`, in [9], the inhibition was 14% (inactive). For the same molecule, the red/green cell ratio (normalised) in [10] is 0.72 (inactive). Moreover, the normalised cell number in experiment [10] (setting [18]) amounted to 1.3; in experiment [10] (setting [19]) it was 0.94. The fold change in experiment [11] (setting [20]) is 1.03 (inactive) and 1.01 (inactive) and 1.12 (inactive). Besides, the luciferase signal in [14] is 56 AU (inactive). Further, the z-score in experiment [15] was -1.37 (inactive) and -0.615 (inactive).
Turning to `O=c1c(O)c(-c2ccc(O)c(O)c2)oc2cc(O)ccc12`, the inhibition in [9] was -3.55% (inactive). Further, in experiment [10], the red/green cell ratio (normalised) was 1.02 (inactive). Also, the normalised cell number in [10] (setting [18]) turned out to be 1.04; in experiment [10] (setting [19]) it was 1.06. Besides, the AC50 (in general, the concentration giving half of the maximal activity seen) in experiment [17] was 29.6 µM (active). The fold change was 0.705 (inactive) and 0.857 (inactive) in experiment [11] (setting [20]); 0.235 and 0.741 in [11] (setting [21]). Also, the cell count in experiment [11] (setting [22]) is 4440 and 7100; in experiment [11] (setting [23]), 6300 and 8290. For the same molecule, the z-score is -0.19 (inactive) and -0.5 (inactive) in experiment [12] (setting [24]); -0.897 and -0.252 in [12] (setting [25]); 0.17 (inactive) in experiment [15]. Moreover, the luciferase signal in [14] was 56 AU (inactive).
